Assay [1] relates to frog Estrogen Receptor (ER), gene 398734. The assay can be described thus: ATG_frER1_XSP2: Attagene TRANS-FACTORIAL Multi-Species (XSP2) HepG2 Assay for frog Estrogen Receptor (ER) (AID 2283821).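 Also: hits raise reporter mRNA above DMSO baseline so potency means agonist or activator.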 Summed up: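 HepG2 cells transiently transfected with GAL4-UAS reporter units expressing a chimeric frog ER-Gal4 protein; 24 h exposure. Reporter mRNA quantified by RT-PCR, fluorescent labelling and capillary electrophoresis; gain of signal fitted against DMSO baseline.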

The subject of assay [2] is zebrafish Estrogen Receptor (ER2b), gene 317733. The experiment in a line: ATG_zfER2b_XSP2: Attagene TRANS-FACTORIAL Multi-Species (XSP2) HepG2 Assay for zebrafish Estrogen Receptor (ER2b) (AID 2283823).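 Also: fitted upward as reporter gain over DMSO so potency reflects activation.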 The method in brief:
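Reporter transcripts quantified by RT-PCR, fluorescent labelling and capillary electrophoresis after 24 h dosing of transfected HepG2 expressing zebrafish ER2b-GAL4 fusion. Medium contained 3 nM 6-alpha-fluorotestosterone plus 1.5 nM norgestrel; DMSO baseline.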

Assay [3] is described as follows: ATG_M_32_XSP2: Attagene TRANS-FACTORIAL Multi-Species (XSP2) HepG2 Assay for M19 Transcription Factor (Internal Marker) (AID 2283826). Summed up: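 HepG2 cells transiently transfected with GAL4-UAS reporter units; XSP2 panel included 3 nM 6-alpha-fluorotestosterone and 1.5 nM norgestrel for androgen receptor stimulation. Reporter mRNA read 24 h post-dosing by RT-PCR/capillary electrophoresis; fitted upward versus DMSO.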

For assay [4], the target named is Estrogen receptor (Homo sapiens) (UniProt P03372). The assay can be described thus: ATG_hERa_XSP2: Attagene TRANS-FACTORIAL Multi-Species (XSP2) HepG2 Assay for human Estrogen Receptor (ERa) (AID 2283827). The method in brief: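 HepG2 cells transiently transfected with multiplexed GAL4-UAS reporters driven by chimeric receptor-Gal4 proteins, dosed 24 h with 3 nM 6-alpha-fluorotestosterone and 1.5 nM norgestrel present. Reporter mRNA by RT-PCR and capillary electrophoresis; gain-of-signal fit versus DMSO.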
Estrogen receptor (Homo sapiens), sequence (P03372 whole entry, looked up, the tested form may be a part): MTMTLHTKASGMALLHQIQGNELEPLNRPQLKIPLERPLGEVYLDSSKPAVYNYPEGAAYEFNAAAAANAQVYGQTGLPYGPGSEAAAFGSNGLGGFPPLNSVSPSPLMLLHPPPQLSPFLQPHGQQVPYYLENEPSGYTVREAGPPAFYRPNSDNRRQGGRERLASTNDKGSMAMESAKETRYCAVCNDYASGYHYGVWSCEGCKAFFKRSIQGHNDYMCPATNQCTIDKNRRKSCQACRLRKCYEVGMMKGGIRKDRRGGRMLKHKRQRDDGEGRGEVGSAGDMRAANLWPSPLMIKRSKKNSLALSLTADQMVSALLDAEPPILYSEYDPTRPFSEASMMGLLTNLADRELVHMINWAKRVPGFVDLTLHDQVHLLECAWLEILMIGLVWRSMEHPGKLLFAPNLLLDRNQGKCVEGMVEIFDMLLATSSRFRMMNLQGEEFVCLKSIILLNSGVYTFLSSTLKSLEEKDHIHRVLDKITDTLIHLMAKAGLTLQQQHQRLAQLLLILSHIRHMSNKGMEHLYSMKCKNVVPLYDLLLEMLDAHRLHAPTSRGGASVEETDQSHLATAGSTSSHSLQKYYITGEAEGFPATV

Assay [5] deals with Peroxisome proliferator-activated receptor gamma (Homo sapiens) (UniProt P37231). The assay can be described thus: ATG_hPPARg_XSP2: Attagene TRANS-FACTORIAL Multi-Species (XSP2) HepG2 Assay for human Peroxisome Proliferator-activated Receptor gamma (PPARg) (AID 2283829).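 Also: actives raise reporter mRNA above DMSO so AC50 reflects PPARg activation.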 Summed up: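 HepG2 cells transiently transfected with GAL4-UAS reporter units driven by chimeric NR-Gal4 proteins; androgen receptor stimulated with 3 nM 6-alpha-fluorotestosterone and 1.5 nM norgestrel. After 24 h, reporter mRNA quantified by RT-PCR and capillary electrophoresis versus DMSO.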
Peroxisome proliferator-activated receptor gamma (Homo sapiens), sequence (P37231 whole entry, looked up, the tested form may be a part): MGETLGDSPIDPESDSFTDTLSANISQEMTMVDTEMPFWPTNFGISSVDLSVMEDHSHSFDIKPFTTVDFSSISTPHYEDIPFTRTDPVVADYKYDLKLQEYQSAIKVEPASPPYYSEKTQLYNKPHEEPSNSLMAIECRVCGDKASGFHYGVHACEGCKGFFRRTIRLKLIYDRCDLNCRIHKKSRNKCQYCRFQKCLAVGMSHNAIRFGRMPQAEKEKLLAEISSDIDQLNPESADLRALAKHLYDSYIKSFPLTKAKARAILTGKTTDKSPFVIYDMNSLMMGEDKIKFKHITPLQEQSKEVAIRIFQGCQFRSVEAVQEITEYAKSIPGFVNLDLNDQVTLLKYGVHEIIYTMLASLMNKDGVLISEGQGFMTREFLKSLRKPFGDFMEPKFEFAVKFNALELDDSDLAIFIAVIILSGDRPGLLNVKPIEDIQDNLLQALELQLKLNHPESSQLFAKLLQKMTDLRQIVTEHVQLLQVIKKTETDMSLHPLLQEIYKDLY

Assay [6] concerns the target mouse Peroxisome Proliferator-activated Receptor gamma (PPARg), Pparg (gene 19016) (UniProt P37238). The experiment in a line: ATG_mPPARg_XSP2: Attagene TRANS-FACTORIAL Multi-Species (XSP2) HepG2 Assay for mouse Peroxisome Proliferator-activated Receptor gamma (PPARg) (AID 2283830).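 Also: hits are gains in reporter mRNA above DMSO so AC50 marks activation.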 Summed up: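 HepG2 cells transiently transfected with GAL4-UAS reporter units for chimeric NR-Gal4 proteins including mouse PPARg, exposed 24 h; medium contained 3 nM 6-alpha-fluorotestosterone and 1.5 nM norgestrel. Reporter mRNA quantified by RT-PCR, HpaI digestion and capillary electrophoresis, vs DMSO.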

Assay [7] addresses zebrafish Thyroid Hormone Receptor alpha (TRa), thraa (gene 30670) (UniProt Q98867). The assay can be described thus: ATG_zfTRa_XSP2: Attagene TRANS-FACTORIAL Multi-Species (XSP1) HepG2 Assay for zebrafish Thyroid Hormone Receptor alpha (TRa) (AID 2283832).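 Also: actives raise zebrafish TRa-Gal4 reporter transcript above DMSO baseline.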 Summed up: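 HepG2 cells transiently transfected with multiplexed GAL4-UAS reporter units expressing chimeric NR-Gal4 proteins; 24 h after dosing, reporter mRNA measured by RT-PCR, FAM labelling, HpaI digestion and capillary electrophoresis; gain of signal versus DMSO baseline.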

For assay [8], the system named is frog Estrogen Receptor (ER2), gene 100174814. The assay can be described thus: ATG_frER2_XSP2: Attagene TRANS-FACTORIAL Multi-Species (XSP2) HepG2 Assay for frog Estrogen Receptor (ER2) (AID 2283828). The method in brief: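 HepG2 cells transiently transfected with multiplexed GAL4-UAS reporter units expressing chimeric frog ER2–Gal4 protein; reporter mRNA measured 24 h after chemical dosing by RT-PCR, fluorescent labeling and capillary electrophoresis. Gain-of-signal fitted relative to DMSO baseline.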

Assay [9] deals with zebrafish Androgen Receptor (AR), gene 100005148. The assay can be described thus: ATG_zfAR_XSP2: Attagene TRANS-FACTORIAL Multi-Species (XSP2) HepG2 Assay for zebrafish Androgen Receptor (AR) (AID 2283825).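 Also: hits raise reporter mRNA above DMSO so AC50 reflects agonist-type gain.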 As to the method:
ATG_XSP2_multi-species_TRANS is a cell-based, multiplexed assay created by modifying the existing Attagene TRANS-FACTORIAL system to include a panel of nuclear receptors from some or all the following species: human (Homo sapiens), mouse (Mus musculus), frog (Xenopus laevis), zebrafish (Danio rerio), chicken (Gallus gallus), and turtle (Chrysemys picta). The ECOTOX-FACTORIAL format uses HepG2, a human liver cell line, with measurements taken at 24 hours after chemical dosing in a 24-well plate. Xsp2 included 3 nM 6-alpha-fluorotestosterone and 1.5 nM norgestrel to stimulate the androgen receptor.ATG_zfAR_XSP2 is one of 29 assay components measured or calculated from the ATG_XSP2_multi-species_TRANS assay. It is designed to make measurements of mRNA induction, a form of inducible reporter, as detected with fluorescence intensity signals by Reverse transcription polymerase chain reaction (RT-PCR) and Capillary electrophoresis technology.The assay endpoint ATG_zfAR_XSP2 was analyzed in the positive analysis fitting direction relative to DMSO as the negative control and baseline of activity. […] Furthermore, this assay endpoint can be referred to as a primary readout, because this assay has produced multiple assay endpoints where this one serves a reporter gene function. […]

The test system of assay [10] is frog Androgen Receptor (AR), gene 399456. The experiment in a line: ATG_frAR_XSP2: Attagene TRANS-FACTORIAL Multi-Species (XSP2) HepG2 Assay for frog Androgen Receptor (AR) (AID 2283824).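 Also: actives raise reporter signal above DMSO so AC50 reflects agonist-like induction.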 The method in brief: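 HepG2 cells transiently transfected with GAL4-UAS reporter units and frog (Xenopus laevis) AR-Gal4 chimera; reporter mRNA measured 24 h after dosing by RT-PCR and capillary electrophoresis. Gain of signal fitted relative to DMSO baseline.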

Values joined by “and” are separate entries in the source; they are usually repeats but may differ in a detail not shown here. Equal values may be shown once. Inconclusive results are not listed. Some structures have more than one record in an assay (separate samples or runs), and their calls can disagree. Active and inactive are the calls of the source. The calls were made as follows: active = hit-call score of the fitted dose curve at least 0.9, where 1 is the maximum; inconclusive = response in the unintended direction; inactive = score below 0.9.

mouse Peroxisome Proliferator-activated Receptor gamma (PPARg), Pparg (gene 19016), sequence (P37238 whole entry, looked up, the tested form may be a part): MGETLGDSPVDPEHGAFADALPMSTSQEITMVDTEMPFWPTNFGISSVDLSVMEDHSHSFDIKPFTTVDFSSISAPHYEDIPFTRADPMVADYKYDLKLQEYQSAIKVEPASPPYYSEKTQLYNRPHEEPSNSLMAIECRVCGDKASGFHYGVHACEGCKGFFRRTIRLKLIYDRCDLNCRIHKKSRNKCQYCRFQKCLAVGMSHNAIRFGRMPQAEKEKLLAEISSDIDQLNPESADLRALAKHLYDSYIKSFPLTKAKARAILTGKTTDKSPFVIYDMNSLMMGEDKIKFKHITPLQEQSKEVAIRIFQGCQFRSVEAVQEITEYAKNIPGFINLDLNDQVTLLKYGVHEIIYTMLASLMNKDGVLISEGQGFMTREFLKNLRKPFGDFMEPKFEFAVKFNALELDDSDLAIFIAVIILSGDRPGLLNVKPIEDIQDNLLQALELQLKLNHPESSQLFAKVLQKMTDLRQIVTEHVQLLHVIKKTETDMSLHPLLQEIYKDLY
zebrafish Thyroid Hormone Receptor alpha (TRa), thraa (gene 30670), sequence (Q98867 whole entry, looked up, the tested form may be a part): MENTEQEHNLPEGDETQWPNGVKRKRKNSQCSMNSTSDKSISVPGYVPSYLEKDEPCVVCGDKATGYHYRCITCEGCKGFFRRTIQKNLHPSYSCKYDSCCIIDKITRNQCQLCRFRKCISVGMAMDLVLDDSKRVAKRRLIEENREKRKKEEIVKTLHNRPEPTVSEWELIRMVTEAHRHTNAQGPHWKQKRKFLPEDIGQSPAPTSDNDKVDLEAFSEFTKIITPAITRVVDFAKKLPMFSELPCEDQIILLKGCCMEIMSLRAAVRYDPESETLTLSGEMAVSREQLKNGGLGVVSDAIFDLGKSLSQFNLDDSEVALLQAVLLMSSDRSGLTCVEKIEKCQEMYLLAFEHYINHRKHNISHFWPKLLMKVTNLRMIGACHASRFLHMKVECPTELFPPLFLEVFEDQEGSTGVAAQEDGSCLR

Consider `Oc1c(I)cc(I)cc1I`, for which the outcome in [1], in assay [2], in assay [3] and in assay [7] was inactive. Further, the concentration at half-maximal activity (AC50) in assay [2] was 57.4 µM (active); in assay [4], 3.11 µM (active); in assay [5], 12 µM (active) and 10.4 µM (active); in assay [6] it was 18 µM (active) and 14.1 µM (active); in assay [7], 100 µM (active).

Turning to `O=S(=O)(c1ccc(Cl)cc1)c1ccc(Cl)cc1`, the AC50 was 26.4 µM (active) in assay [1]; 100 µM (active) and 27.1 µM (active) in assay [2]; 4.86 µM (active) and 27.8 µM (active) in assay [4]; 28 µM (active) in [8]; 11.4 µM (active) and 6.91 µM (active) in assay [5]; 16.3 µM (active) and 26.8 µM (active) in assay [6]. Besides, the result in assay [1], in [8] and in assay [7] was inactive.

Take `Clc1ccc(C2(Cn3cncn3)CC(Br)CO2)c(Cl)c1` (configuration not stated): the AC50 was 9.65 µM (active) and 5.35 µM (active) in [1]; 51.4 µM (active) and 29.2 µM (active) in assay [2]; 4.43 µM (active) and 6.56 µM (active) in assay [4]; 28.8 µM (active) in [8]; 62.7 µM (active) in [6]. The compound was classed as inactive in assay [3], in assay [8], in assay [5], in assay [6] and in assay [7].

On to `Oc1ccc(-c2ccccc2)cc1`, for which the AC50 was 2.17 µM (active) and 811 nM (active) in assay [1]; 5.61 µM (active) and 3.05 µM (active) in [2]; 1.75 µM (active) and 690 nM (active) in assay [8]; 63.1 µM (active) and 100 µM (active) in assay [5]; 100 µM (active) in [6]. The compound was classed as inactive in assay [3], in assay [6] and in assay [7].

Take `CC(=O)C=C(C)C`: the outcome in assay [1], in assay [2], in assay [9], in assay [3], in assay [4] and in [5] was inactive. Besides, the compound was called inactive in assay [6] and in assay [7]. In addition, in assay [8], the AC50 was 183 µM (active).

In the case of `CC(C)(C)c1cc(O)ccc1O`, the AC50 was 15.6 µM (active) in assay [1]; 55.2 µM (active) in assay [2]; 33.1 µM (active) in [4]; 46.8 µM (active) in assay [8]; 70.6 µM (active) in [6]; 54.9 µM (active) in [7]. The compound was called inactive in assay [10] and in assay [3].

As to `CC12CC1(C)C(=O)N(c1cc(Cl)cc(Cl)c1)C2=O` (configuration not stated), the compound was called inactive in [1], in assay [2], in assay [3], in assay [8], in assay [5] and in assay [6]. The outcome in assay [7] was inactive. The concentration at half-maximal activity (AC50) is 29.8 µM (active) in [2] and 100 µM (active) in assay [8].

As for `C[C@]12CC[C@H](O)CC1=CC[C@@H]1[C@@H]2CC[C@]2(C)C(=O)CC[C@@H]12`, the concentration at half-maximal activity (AC50) in [1] was 3.14 µM (active) and 1.55 µM (active); in assay [2], 2.89 µM (active) and 1.73 µM (active); in [8], 3.43 µM (active) and 2.23 µM (active). Also, the call in [3], in assay [5], in [6] and in [7] was inactive.

Turning to `O=C1C2(Cl)C3(Cl)C4(Cl)C(Cl)(Cl)C5(Cl)C3(Cl)C1(Cl)C5(Cl)C24Cl` (configuration not stated), the result in assay [1], in assay [3], in [8], in assay [5], in [6] and in [7] was inactive. In addition, in assay [2], the AC50 is 4.05 µM (active).

With `COP(=O)(OC)O/C(=C\Cl)c1cc(Cl)c(Cl)cc1Cl`, the outcome in assay [1], in assay [3], in [8] and in assay [7] was inactive. The AC50 in assay [2] is 45.5 µM (active); in assay [4], 9.68 µM (active); in [5], 15 µM (active); in assay [6], 14.8 µM (active).

On to `C[C@]12CCC(=O)C[C@@H]1CC[C@@H]1[C@@H]2CC[C@]2(C)[C@@H](O)CC[C@@H]12`, for which the compound was classed as inactive in [1], in assay [2], in [9], in assay [3], in assay [5] and in assay [6]. Besides, the compound was classed as inactive in [7]. For the same compound, in assay [10], the AC50 was 0.0457 µM (active).

In the case of `CC(C)C1CCC(Cc2ccc(Cl)cc2)C1(O)Cn1cncn1` (configuration not stated), the compound was classed as inactive in assay [1], in assay [3], in [4], in [8], in assay [6] and in assay [7]. Moreover, the AC50 is 14.6 µM (active) and 2.83 µM (active) in assay [2]; 7.95 µM (active) in assay [4]; 14.3 µM (active) in assay [8]; 3.93 µM (active) in assay [5]; 10.2 µM (active) in assay [6].

Consider `CC1(C)CCC(Cc2ccc(Cl)cc2)C1(O)Cn1cncn1` (configuration not stated), for which the compound was called inactive in assay [1], in assay [3], in assay [4], in assay [5] and in [7]. The concentration at half-maximal activity (AC50) was 27.5 µM (active) in assay [2], 26 µM (active) in [8] and 70.1 µM (active) in assay [6].

For the compound `C[C@H]1CCCC(=O)CCC/C=C/c2cc(O)cc(O)c2C(=O)O1`, the concentration at half-maximal activity (AC50) in assay [1] was 7.04 nM (active) and 6.82 nM (active); in assay [2], 27.1 nM (active) and 8.37 nM (active); in [4], 3.41 nM (active) and 1.59 nM (active); in assay [8], 0.00566 µM (active). The call in [8], in assay [5], in assay [6] and in [7] was inactive.

For `CC(C)(C)CC(C)(C)c1ccc(O)cc1`, the AC50 in assay [1] is 3.4 µM (active); in assay [2] it was 5.17 µM (active); in [8] it was 4.83 µM (active).

Usually AC50 stands for the concentration at which the activity in the assay is half-maximal.

These data come from PubChem BioAssay (EPA / NIEHS).
